Assay results from PubChem BioAssay (EPA / NIEHS).
Active and inactive are the calls of the source. Rule for the calls: active = hit-call score of the fitted dose curve at least 0.9, where 1 is the maximum; inactive = score below 0.9.

Read-out: Lipoprotein lipase (LPL), LPL (gene 4023)
Assay: LTEA_HepaRG_LPL: Life Technologies and Expression Analysis (LTEA) Assay for Lipoprotein lipase (LPL) using HepaRG (AID 2283515)
Conditions: mRNA level, 48 h; actives raise or lower the signal
Experimental: LTEA_HepaRG is a cell based, multiplexed-readout assay that uses HepaRG, a human liver cell line, with measurements taken at 48 hours after chemical dosing on a 96-well plate.LTEA_HepaRG_LPL is one of 102 assay component(s) measured in the LTEA HepaRG cell culture assay. It is a marker of Steatosis.Data from the assay component LTEA_HepaRG_LPL was analyzed into 1 endpoint. This assay endpoint, LTEA_HepaRG_LPL, was analyzed with bidirectional fitting relative to DMSO as the negative control and baseline of activity. Using a type of inducible reporter, measures of mRNA induction for gain or loss-of-signal activity can be used to understand regulation of transcription factor activity. To generalize the intended target to other relatable targets, this assay endpoint is annotated to the esterase intended target family, where the subfamily is lipase.
A total of 1060 chemcials from the ToxCast library were tested in eight-point concentration-response experiments. Cell culture and cytotoxicity assays were conducted at Thermo Fisher Scientific's Custom Services facility (Madison, WI). A single lot of human HepaRG cells (Thermo Fisher Scientific, Frederick, MD) was used for the cell culture experiments. 96-well format collagen type I coated plates of human HepaRG cells were prepared using established methods. Briefly, cryopreserved HepaRG cells were thawed, plated at a density of approximately 100,000 cells/well in HepaRG Thaw, Plate, and General Purpose media (HPRG770, Thermo Fisher Scientific), and incubated for 48 hours. 0.5% DMSO was selected as vehicle control to balance the requisite need of DMSO in HepaRG cultures to maintain differentiation (for example, baseline metabolism, proportions of hepatocytes vs. cholangiocytes), while enabling further hepatic receptor pathway activation (for example, PXR and CAR) in response to chemical exposure. 48 hours after plating, the culture medium was replaced with HepaRG Serum-Free Incudtion Media. Cells were exposed to each test chemical in duplicate and maintained in CO2 incubators for another 48 hours. Chemical plates were thawed to room temperature and 200x concentrations of treatment groups were prepared. 8-point conentration-reponse curves were made with the highest exposure at 100 uM, followed by half-log dilutions, all in 0.5% DMSO. Each test plate contained variouse controls, induction positive controls (1mM phenobarbital), cytotoxicity positive controls ([…] aflatoxin B1), vehicle controls (0.5% DMSO), and total lysis controls (0.5% DMSO). Cell morphology images were taken using an Essen IncuCyte FLR automated microscope, with six 96-well plates imaged in about 24 minutes. Images were captured and exported and JPEG files. Spent culture media was transfered to black-well plates for the LDH assay, and remaining media was sorted at -80 C for later use. Cells were treated with RLT buffer and frozen until shipped for gene expression analysis. Total RNA was isolated from the cell suspension in 75 uL of Buffer RLT (Qiagen, Germantown, MD 20874) by Quintiles/Expression Analysis (Durham, NC) using a custom isolation procedure. Total RNA from each plate well was transferred to a preamplification plate. Fluidigm's 96.96 Dynamic ArrayTM (Fluidigm, Amsterdam, the Netherlands) technology was used for gene expression analyses by quantitative reverse transcription polymerase chain reaction (qRT-PCR, performed by Quintiles/Expression Analysis, Durham, NC)89. Standard TaqManTM Assays (Applied Biosystems/ThermoFisher Scientific, Foster City, CA) were used to assess the expression of 93 genes selected based on their selectivity and sensitivity to important hepatic receptors known to be modulated by environmental chemicals; importance in human hepatocyte functionality; and hepatotoxicity. […]

Row | Compound | outcome | AC50
1 | S=C1NCCN1 | inactive | –
2 | CCC(=NOC/C=C/Cl)C1=C(O)CC(C2CCOCC2)CC1=O (stereo not given) | inactive | –
3 | CCOP(=S)(Oc1cnc(C(C)(C)C)nc1)OC(C)C (stereo not given) | inactive | –
4 | CCOP(=S)(OCC)SCCSCC | inactive | –
5 | CC[C@H](C)[C@H]1O[C@]2(C=C[C@@H]1C)C[C@@H]1C[C@@H](C/C=C(\C)[C@@H](O[C@H]3C[C@H](OC)[C@@H](O[C@H]4C[C@H](OC)[C@@H](NC)[C@H](C)O4)[C@H](C)O3)[C@@H](C)/C=C/C=C3\CO[C@@H]4[C@H](O)C(C)=C[C@@H](C(=O)O1)[C@]34O)O2 | – | 12.1 µM (active)
6 | CN(C)NC(=O)CCC(=O)O | inactive | –
7 | CCNc1nc(Cl)nc(NC(C)(C)C#N)n1 | inactive | –
8 | CCCSP(=O)(OCC)SCCC | inactive | –
9 | CNC(=O)Oc1cccc2c1OC(C)(C)O2 | inactive | –
10 | CCC(=O)Nc1ccc(Cl)c(Cl)c1 | inactive | –
11 | C#CC(C)(C)NC(=O)c1cc(Cl)cc(Cl)c1 | inactive | –
12 | Nc1c(Cl)cc([N+](=O)[O-])cc1Cl | – | 15.5 µM (active)
13 | CC(C1CC1)C(O)(Cn1cncn1)c1ccc(Cl)cc1 (stereo not given) | inactive | –
14 | FC(F)C(F)(F)OCC(Cn1cncn1)c1ccc(Cl)cc1Cl (stereo not given) | – | 31.3 µM (active)
15 | CCCOCC(=Nc1ccc(Cl)cc1C(F)(F)F)n1ccnc1 | – | 12.8 µM (active)
16 | CC1=NNC(=O)N(/N=C/c2cccnc2)C1 | inactive | –
17 | CCCCOC(=O)[C@@H](C)Oc1ccc(Oc2ccc(C#N)cc2F)cc1 | – | 40.4 µM (active)
18 | CCOP(=S)(OCC)OC(Cl)C(Cl)(Cl)Cl (stereo not given) | inactive | –
19 | CCOP(=S)(OCC)Oc1cc(C)nc(C(C)C)n1 | inactive | –
20 | Cc1nn(-c2cc(NS(C)(=O)=O)c(Cl)cc2Cl)c(=O)n1C(F)F | inactive | –

Row | Compound | outcome | AC50
21 | CC(C)N(C(=O)SCC(Cl)=C(Cl)Cl)C(C)C | inactive | –
22 | Cc1ccn2nc(S(=O)(=O)Nc3c(F)cccc3F)nc2n1 | inactive | –
23 | CN(C)C(=O)Nc1cccc(C(F)(F)F)c1 | inactive | –
24 | CCOP(=O)(SC(C)CC)N1CCSC1=O (stereo not given) | inactive | –
25 | CSc1nc(NC(C)C)nc(NC(C)C)n1 | inactive | –
26 | CNc1cnn(-c2cccc(C(F)(F)F)c2)c(=O)c1Cl | inactive | –
27 | CCCOc1nn(C(=O)NS(=O)(=O)c2ccccc2C(=O)OC)c(=O)n1C | inactive | –
28 | COc1cc(OC)nc(Sc2cccc(Cl)c2C(=O)O)n1 | inactive | –
29 | CCc1cccc(C)c1N(C(=O)CCl)C(C)COC (stereo not given) | inactive | –
30 | CNC(=O)ON=C(C)SC | inactive | –
31 | C[N+]1(C)CCCCC1 | inactive | –
32 | O=c1ccc(=O)[nH][nH]1 | inactive | –
33 | CON=C(C(=O)OC)c1ccccc1CON=C(C)c1cccc(C(F)(F)F)c1 | inactive | –
34 | COP(=O)(OC)SCn1c(=O)oc2cc(Cl)cnc21 | inactive | –
35 | O=C(O)c1cc(Oc2ccc(C(F)(F)F)cc2Cl)ccc1[N+](=O)[O-] | – | 12.6 µM (active)
36 | CCOC(=O)CC(SP(=O)(OC)OC)C(=O)OCC (stereo not given) | inactive | –
37 | CCOP(=S)(OCC)Oc1ccc2c(C)c(Cl)c(=O)oc2c1 | inactive | –
38 | COc1cccc(C(=O)NN(C(=O)c2cc(C)cc(C)c2)C(C)(C)C)c1C | inactive | –
39 | Cc1cc(C2CC2)nc(Nc2ccccc2)n1 | inactive | –
40 | CCOC(=O)COc1cc(-c2nn(C)c(OC(F)F)c2Cl)c(F)cc1Cl | inactive | –
